This is a sample that favours compounds with a hit; in the whole collection about 9.2% have one here.
NPC1 promoter act: activators of NPC1 promoter. Potency, µM (series often up to 9.22 µM), inactives show at the top dose activation, hits mostly activators. Huh7 NPC1 promoter luciferase reporter, 24 h. 2.4% of 320,000 active; further: % of control where 0% means no effect; nearly all actives have a fitted effect of over 60% in size
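Huh7 reporter cells (NPC1 promoter driving luciferase) are dosed with compound for 24 h at 37 °C, 5% CO2; luciferase detection reagent is then added and luminescence measured after 10 min at ambient temperature.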
ELG1 repair inh: blocks ELG1-dependent DNA repair in HEK293T cells | HEK293T ELG1-luciferase reporter, luminescence, 16 h; DNA damage induced by 5-fluorouridine | Potency, µM (highest dose often 46.1 µM), inactives show top-dose activity change, negative = inhibition, most hits filed as inhibitors | 2.3% of 330,000 active | AID 504467; further: on the % scale 0 is the no-effect control and ±100 the full control effect; nearly all actives have a fitted effect of over 55% in size
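Quantitative HTS, concentration-response format. 2,000 cells/well co-treated with 5-fluorouridine and compound, 16 hr in 5% CO2 at 37 °C; ONE-Glo luminescence read after 30 min.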
Rab9 promoter act: activates the Rab9 promoter. Huh7 Rab9 promoter-luciferase reporter, luminescence, 24 h. Potency, µM (titrated, usually from 9.22 µM), without a hit: at the highest dose activation, negative = inhibition, most hits filed as activators. 2.8% of 320,000 active. AID 485297; further: % of control where 0% means no effect; nearly all actives have a fitted effect of over 60% in size
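Promoter activation is measured as luciferase luminescence in Huh7 cells stably transfected with a Rab9 promoter–luciferase construct, following 24 h compound exposure at 37 °C and 10 min reagent incubation at ambient temperature.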
ELG1 genotox: induces genotoxicity in HEK293T cells with luciferase-tagged ELG1 | Potency, µM (highest dose often 46 µM), without a hit: at the top dose activity change, positive = activation, most hits filed as activators | 1.3% of 330,000 active | HEK293T ELG1-luciferase reporter, luminescence, 16 h; further: % of control where 0% means no effect; nearly all actives have a fitted effect of over 60% in size
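Step 1: seed 2,000 HEK293T ELG1-luciferase cells per well. Step 2: add compound or DMSO, incubate 16 hr at 37 °C. Step 3: ONE-Glo, 30 min at room temperature, read luminescence.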
FLuc counter: counter-screen for miR-21 project: firefly luciferase inhibitors or activators. P08659. purified FLuc, Km substrates, luminescence inhibition. Potency, µM (doses to about 57.5 µM), without a hit: at the top dose activity change, negative = inhibition, most hits filed as inhibitors. 6.9% of 360,000 active. AID 588342;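 further: plate controls were vehicle for no effect and reference inhibitor for full effect; nearly all actives have a fitted effect of over 55% in size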
Target sequence (P08659 whole entry, looked up): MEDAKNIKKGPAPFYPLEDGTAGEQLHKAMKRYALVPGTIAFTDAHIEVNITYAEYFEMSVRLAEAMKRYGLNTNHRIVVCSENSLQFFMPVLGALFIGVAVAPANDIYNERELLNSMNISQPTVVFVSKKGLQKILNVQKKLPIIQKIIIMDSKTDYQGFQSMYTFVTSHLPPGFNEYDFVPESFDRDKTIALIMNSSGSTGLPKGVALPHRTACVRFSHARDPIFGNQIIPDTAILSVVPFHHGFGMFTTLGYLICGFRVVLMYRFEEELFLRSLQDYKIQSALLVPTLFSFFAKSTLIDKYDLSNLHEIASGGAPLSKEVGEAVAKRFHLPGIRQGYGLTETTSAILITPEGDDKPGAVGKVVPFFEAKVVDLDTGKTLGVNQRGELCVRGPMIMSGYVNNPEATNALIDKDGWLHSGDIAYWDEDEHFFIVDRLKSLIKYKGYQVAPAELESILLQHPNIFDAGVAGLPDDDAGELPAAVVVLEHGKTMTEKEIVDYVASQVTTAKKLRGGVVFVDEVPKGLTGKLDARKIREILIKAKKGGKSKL
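Purified P. pyralis luciferase, 10 nM final, with Km-level 10 uM D-luciferin and 10 uM ATP in 50 mM Tris acetate pH 7.5, 10 mM Mg acetate, 0.01% Tween-20, 0.05% BSA; 6-point qHTS titration about 60 µM downward; luminescence read.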
SMN2 splice up: SMN2 splice variant enhancement; 2.8% of 210,000 active; Potency, µM (doses to about 46.1 µM), for inactives: top-dose activity change, positive = activation, hits mostly activators; HEK293 SMN2-luciferase splicing reporter, luminescence, 30-36 h; AID 1458; further: % of control where 0% means no effect; nearly all actives have a fitted effect of over 55% in size
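HEK293 cells carry an SMN2 minigene-luciferase reporter in which exon 7 inclusion puts luciferase in frame. Cells were seeded at 2000 cells/well, attached for 10-12 hours, then exposed to compounds for 30-36 hours at 37C before ONE-Glo luminescence.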
Numbers without * were called inactive; ! = not confirmed by another sample; [ ] = another dose, or the depositor's remark. The call rests on the fitted dose curve; in most records, active means well fitted curve in the direction sought with a large enough effect; inconclusive means small, poorly fitted or top-dose-only effect, or another doubt; inactive means no such curve, though single readings can be large; an effect the other way counts as inactive or inconclusive. Potency means the concentration at half of the fitted maximal effect.

N#CSCSC#N was read as SMN2 splice up -98%.
C[C@@H]1O[C@H](O[C@@H]2CC[C@@]3(C=O)[C@H]4CC[C@@]5(C)[C@@H](C6=CC(=O)OC6)CC[C@@]5(O)[C@@H]4CC[C@]3(O)C2)C[C@H](O)[C@@H]1O was read as SMN2 splice up -34%[20.6 µM].
O=C(CSC1c2ccccc2-c2ccccc21)N/N=C/c1ccccc1O was read as NPC1 promoter act -31%, ELG1 repair inh 3.7µM*, Rab9 promoter act -29%, ELG1 genotox -2%, FLuc counter -2% and SMN2 splice up -66%.
CC1CCN(C(=O)COC(=O)c2cn(C)c3ccccc23)CC1 was read as NPC1 promoter act -3%, ELG1 repair inh inconclusive, Rab9 promoter act -2%, ELG1 genotox 7% and FLuc counter 24µM*.
Screening CN(C)CCN(C)CCc1ccc(Cl)c(Cl)c1 returned SMN2 splice up -29%.
Screening O=C1/C(=C/c2ccc3c(c2)OCO3)N2CCC1CC2 returned NPC1 promoter act 4%, ELG1 repair inh -6%, Rab9 promoter act 2%, ELG1 genotox 1%, FLuc counter -11% and SMN2 splice up 18%.
Screening Nc1ccc2cc(Br)ccc2c1 returned NPC1 promoter act 5%, ELG1 repair inh 5%, Rab9 promoter act 5%, ELG1 genotox 10%, FLuc counter -19% and SMN2 splice up -27%.
Cc1cc2c(C(C)C)c(O)c(O)c(C=O)c2c(O)c1-c1c(C)cc2c(C(C)C)c(O)c(O)c(C=O)c2c1O was read as NPC1 promoter act -31%[46.1 µM], ELG1 repair inh -5%, Rab9 promoter act -41%[46.1 µM], ELG1 genotox inconclusive, FLuc counter 13µM*! and SMN2 splice up -92%.
CN(C)CCCc1cccnc1 was read as SMN2 splice up -6%[9.22 µM].
Screening c1ccc(-c2cc(-c3ccccc3)[n+](-c3ccccc3)c(-c3ccccc3)c2)cc1 returned NPC1 promoter act -45%, ELG1 repair inh 2.3µM*, Rab9 promoter act -50%, ELG1 genotox -21% and FLuc counter -1%.
Screening CCN1C(=O)C(=Cc2cc(C)n(C3CC3)c2C)C(=O)N(CC)C1=S returned NPC1 promoter act -4%, ELG1 repair inh 13%, Rab9 promoter act 0%, ELG1 genotox 2%, FLuc counter -2% and SMN2 splice up 0%.
Cc1ccc(-c2cc(-c3ccccc3)cc(-c3ccccc3)[n+]2-c2ccccc2)cc1 was read as NPC1 promoter act -41%, ELG1 repair inh inconclusive, Rab9 promoter act -42%, ELG1 genotox -9% and FLuc counter 4%.
Screening COc1ccccc1N(CC(=O)NC1CCCC1)C(=O)c1cnn(C(C)C)c1 returned NPC1 promoter act inconclusive, ELG1 repair inh inconclusive, Rab9 promoter act inconclusive, ELG1 genotox 11%, FLuc counter 15µM* and SMN2 splice up inconclusive.
For NC(=O)c1sc2nc3c(c(-c4cccs4)c2c1N)CCCC3 the results were NPC1 promoter act -3%, ELG1 repair inh 2.3µM*, Rab9 promoter act 3%, ELG1 genotox -15%, FLuc counter 0% and SMN2 splice up 24%.
For COc1ccc2nc(NC(=O)CCc3nc(C4=CCN(C)CC4)no3)sc2c1 the results were NPC1 promoter act -2%, ELG1 repair inh 3%, Rab9 promoter act -3%, ELG1 genotox -3%, FLuc counter 21µM* and SMN2 splice up -6%.
Screening CN(C)C(=O)Oc1ccc2c(c1)O/C(=C\c1cccc([N+](=O)[O-])c1)C2=O returned NPC1 promoter act 1%, ELG1 repair inh 8%, Rab9 promoter act -4%, ELG1 genotox 1% and FLuc counter 0%.
Screening O=c1nc(/C=C/c2ccc(Cl)cc2Cl)cc(C(F)(F)F)[nH]1 returned NPC1 promoter act 1%, ELG1 repair inh 15%, Rab9 promoter act 0%, ELG1 genotox -4% and FLuc counter 11µM*.
Screening Cc1ccc(S(=O)(=O)NP(=O)(Oc2ccccc2)Oc2ccccc2)cc1 returned NPC1 promoter act 0%, ELG1 repair inh 0%, Rab9 promoter act -2%, ELG1 genotox 1%, FLuc counter 6% and SMN2 splice up -26%.
For CN1C(=O)C(=Cc2ccccc2OCc2ccccc2Cl)C(=O)N(C)C1=O the results were NPC1 promoter act -4%, ELG1 repair inh 15%, Rab9 promoter act -4%, ELG1 genotox -1%, FLuc counter inconclusive and SMN2 splice up 6%.
`O=C(C1CC(c2ccccc2O)=NO1)N1CCC2(CC1)OCCO2` (stereo unspecified) gave NPC1 promoter act 3.5µM*, ELG1 repair inh inconclusive, Rab9 promoter act inconclusive, ELG1 genotox 16µM*, FLuc counter 11µM* and SMN2 splice up inconclusive.
For CC1=C(O)C(=O)C=C2C1=CC=C1[C@]2(C)CC[C@@]2(C)C3C[C@](C)(C(=O)O)CC[C@@]3(C)CC[C@@]12C (stereo partly specified) the results were SMN2 splice up -95%.
Screening C#CCOc1ccc2c(c1)c(C(C)=O)c(C)n2Cc1ccccc1 returned NPC1 promoter act -4%, ELG1 repair inh 21µM*, Rab9 promoter act 0%, ELG1 genotox -4% and FLuc counter 1%.
For C=CC(=O)OC the results were SMN2 splice up 10%.
`CCCCNC(=O)Nc1ccc(C(O)(C(=O)OC)C(F)(F)F)cc1` (stereo unspecified) gave NPC1 promoter act 13%, ELG1 repair inh inconclusive, Rab9 promoter act 13%, ELG1 genotox 16% and FLuc counter inconclusive.
For Cc1oc(-c2ccc(Cl)cc2)nc1CN1CCC(C(=O)NCCCN2CCN(c3cccc(Cl)c3)CC2)CC1 the results were FLuc counter inconclusive and SMN2 splice up -19%.
`Cc1cc(C(=O)Nc2ccccc2)nn1C(C)(C)C` gave NPC1 promoter act 2.2µM*, ELG1 repair inh inconclusive, Rab9 promoter act 2.2µM*, ELG1 genotox inconclusive and FLuc counter 6.7µM*.
O=C(Nc1ccc(Cl)cc1)Nc1nccs1 was read as NPC1 promoter act -7%, ELG1 repair inh inconclusive, Rab9 promoter act -1%, ELG1 genotox 3%, FLuc counter 11µM* and SMN2 splice up inconclusive.
Screening CN(C)c1ccc(N(C)C)cc1 returned SMN2 splice up -9%.
`O=C1/C(=C/c2ccc(F)cc2)Oc2cc(OC(=O)N3CCOCC3)ccc21` gave NPC1 promoter act 27%, ELG1 repair inh 15%, Rab9 promoter act 22%, ELG1 genotox 4% and FLuc counter 5.4µM*.

Bioassay records (PubChem BioAssay)
